Only some compounds are listed: those with a hit (about 5.3% of all), similar ones and a draw of the others.
Lassa entry inh: qHTS for Inhibitors of binding or entry into cells for Lassa Virus; 1.2% of 300,000 active; Potency, µM (highest dose often 37.9 µM), inactives show at the highest dose activity change, negative = inhibition, usual class: inhibitors; Lassa virus pseudotype entry inhibition, cell reporter; AID 540256, 2011; calls by dose curve; tested in HEK293 cells; further: nearly all actives have a fitted effect of over 50% in size
MARV entry inh: qHTS for inhibitors of binding or entry into cells for Marburg Virus; AID 540276, 2011; Marburg virus pseudotyped entry inhibition, cell reporter; 1.8% of 300,000 active; Potency, µM (series often up to 37.8 µM), for inactives: top-dose activity change, negative = inhibition, hits mostly inhibitors; calls by dose curve; tested in HEK293 cells
VACV Venus inh: qHTS for Stage-Specific Inhibitors of Vaccinia Orthopoxvirus: Venus Reporter Primary qHTS; 0.46% of 330,000 active; Potency, µM (doses to about 36.5 µM), without a hit: top-dose activity change, negative = inhibition, actives largely listed as inhibitors; AID 720580, 2013; Vaccinia virus Venus reporter expression, fluorescence; calls by dose curve; tested in A549 cells; further: nearly all actives have a fitted effect of over 30% in size
FMDV inh: High Throughput Screening for Foot and Mouth Disease Virus Antivirals | FMDV antiviral cell-based qHTS | Potency, µM (highest dose often 57.9 µM), without a hit: at the highest dose activity change, negative = inhibition, most hits filed as inhibitors | 1.2% of 410,000 active; calls by dose curve; tested in HEK293T cells; further: read-out not given here; nearly all actives have a fitted effect of over 45% in size
Vaccinia mCherry: qHTS for Stage-Specific Inhibitors of Vaccinia Orthopoxvirus: mCherry Reporter Primary qHTS; Vaccinia virus mCherry reporter infection, fluorescence; Potency, µM (series often up to 36.5 µM), inactives show at the top dose activity change, negative = inhibition, actives largely listed as inhibitors; 0.63% of 310,000 active; AID 720579, 2013; calls by dose curve; tested in A549 cells; further: nearly all actives have a fitted effect of over 35% in size
HCV inhibitor: qHTS Assay for Inhibitors of Hepatitis C Virus (HCV); Huh7.5.1 HCVcc-Cre infection, luciferase reporter, 44 h; Potency, µM (titrated, usually from 41.8 µM), for inactives: at the highest dose activity change, negative = inhibition, most hits filed as inhibitors; 3.4% of 340,000 active; AID 651820, 2012; active means well fitted inhibition curve with a large enough effect; inconclusive means small, poorly fitted or top-dose-only effect, or another doubt; inactive means no such curve, though single readings can be large or run the other way
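A cell-based infection assay in which seeded cells (1,000 per well) receive test compound after 4 h, are inoculated with HCVcc-Cre at approximately 0.5 moi, and are incubated 44 h before luminescence detection.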
* = called active by the depositor; i = inactive; u = inconclusive; x = not tested or not shown; [ ] = dose if it differs, or a comment. On the % scale 0 is the no-effect control and ±100 the full control effect; potency means the concentration at half of the fitted maximal effect.

SMILES	Lassa entry inh	MARV entry inh	VACV Venus inh	FMDV inh	Vaccinia mCherry	HCV inhibitor
CCn1cc(C(=O)NCc2ccccc2OC)c(=O)c2cc(S(=O)(=O)N(C)C)ccc21	x	x	x	-12%	x	14µM*
CCn1c(=NC(=O)c2ccc3c(c2)OCCO3)sc2c(C)ccc(OC)c21	15%[46.1 µM]	x	-4%[7.34 µM]	u	-7%[7.34 µM]	x
CCOC(=O)C1=C(C)NC(SCC(=O)Nc2cc(C)on2)=C(C#N)C1c1cccs1 (centres undefined)	u	1%	-16%	x	-25%	10µM*
Cc1ccc(Cl)cc1N1CCN(C(=O)CSc2nnc3n2C(C)(C)Cc2ccccc2-3)CC1	u	12µM*	x	13µM*	x	u
CCN(CC)S(=O)(=O)c1ccc(C(=O)Nc2cccc(C)c2)cc1	u	4%	-29%	x	i	u
CC(=O)Nc1ccc(NC(=O)c2nc(SCc3ccccc3F)ncc2Cl)cc1	x	x	-18%	x	17%	x
CC(C)(C(=O)O)c1ccc([C@@H](O)CCCN2CCC(C(O)(c3ccccc3)c3ccccc3)CC2)cc1	x	10%	x	x	x	x
CCCN(CC(=O)Nc1ccccc1C)C(=O)CCl	u	u	4.5µM*	13µM*	4.5µM*	7.1µM*
Cc1ccc(S(=O)(=O)NC(CC(C)C)C(=O)N2CCN(C/C=C/c3ccccc3)CC2)cc1 (centres undefined)	x	x	x	-24%	x	11µM*
Fc1cccc(Cc2c(-c3ccco3)nc3ccc(Cl)cn23)c1	x	x	1%	u	15%	x
CCOC(=O)C1CCCN(C(=O)c2ccc3c(c2)sc2nc(-c4cccc(OC)c4)cn23)C1 (centres undefined)	2%[46.1 µM]	x	-8%	32µM*	-3%	x
Cc1ccc(C)c(N2CCN(C(=O)CCS(=O)(=O)c3ccc4c(c3)NC(=O)C(C)S4)CC2)c1 (centres undefined)	x	x	x	16µM*	x	2.8µM*
O=C(NCc1ccccc1)C(c1ccccc1)N(Cc1ccc2c(c1)OCO2)C(=O)Cc1cccs1 (centres undefined)	13µM*	u	-30%	25%	u	u
Cc1nc2ccc(-c3nc4ccccc4o3)cc2[nH]1	u	-17%	-9%	6%	-15%	u
NC(Cc1ccc(C(F)(F)F)cc1)c1csc(NC(=O)Nc2ccccc2)n1 (centres undefined)	x	x	10µM*	-24%	u	x
COc1ccc(-c2nnc3n(CCc4ccccc4)c(=O)c4ccccc4n23)c(OC)c1	u	10µM*	-3%	28µM*	-11%	10%
Cc1cc(OCC(=O)N2CCN(c3ccccn3)CC2)cc(C)c1Br	10%	15%	-21%	u	-11%	-16%
COc1cc(OC)c(-c2nnc3n(CCc4ccccc4)c(=O)c4ccccc4n23)cc1OC	x	x	x	x	x	-10%
Nc1ncnc2c1nc(Sc1ccc(Cl)cc1)n2[C@H]1OC2COP(=O)(O)O[C@@H]2C1O (some centres undefined)	14%	8%	x	x	x	x
O=C(N/N=C/c1ccc(N2CCOCC2)cc1)c1ccccc1OCCOc1ccccc1	u	u	-19%	u	-30%	8.9µM*
Cc1cccc(-c2nnc3n(CCc4ccccc4)c(=O)c4ccccc4n23)c1	5%[46.1 µM]	u	0%	u	-13%	x
Cc1cc(C)c(C(=O)/C=C/c2cccc3ccccc23)c(=O)[nH]1	6.3µM*	u	8.9µM*	u	5µM*	11µM*
O=C(Nc1ccc(-c2csc(Nc3ccccc3)n2)cc1)c1cc([N+](=O)[O-])cc(C(F)(F)F)c1	x	x	u	25µM*	16µM*	u
CNC(=S)N(CCc1c(C)[nH]c2ccc(C)cc12)Cc1ccco1	-33%	-40%	-13%	-17%	i	u
C[C@@H]1/C=C/CC(=O)OC[C@H](C)C(=O)OC[C@H]2O[C@H]1C=C[C@H]2O	x	-14%[14.2 µM]	x	x	x	x
O=Cc1ccnc2ccccc12	x	x	-5%	x	-17%	x
Cc1ccc(-c2nc(Nc3cccc(O)c3)c3ccccc3n2)cc1	x	x	x	-24%	x	28µM*

Source: PubChem
